Results from the supplement of paper PMC6411743.
± gives the standard deviation of the averaged measurements. About 5,400 targets were measured; listed, in parts, are those with the largest changes and a random draw of the rest.

Target: T1, PINX1 (UniProt Q96BK5)
T1 sequence (whole entry): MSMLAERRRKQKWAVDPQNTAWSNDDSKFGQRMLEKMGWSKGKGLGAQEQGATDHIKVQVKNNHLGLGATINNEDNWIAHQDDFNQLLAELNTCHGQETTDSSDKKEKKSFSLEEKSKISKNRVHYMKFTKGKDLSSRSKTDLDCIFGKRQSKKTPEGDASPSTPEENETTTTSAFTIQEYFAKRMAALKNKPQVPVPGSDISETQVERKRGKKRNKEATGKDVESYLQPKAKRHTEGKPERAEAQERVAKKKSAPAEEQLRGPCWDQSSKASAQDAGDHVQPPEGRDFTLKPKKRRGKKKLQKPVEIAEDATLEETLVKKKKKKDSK
Test: NP40-soluble protein abundance relative to vehicle (solubility fold change) (ratio); higher = more soluble protein in presence of GTP
Description: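 Solubility proteome profiling in Jurkat crude lysate. Lysate was treated with Mg-GTP (0.1-10 mM) for 10 min at room temperature and 3 min at 37 °C, then solubilised with 0.8% NP40 and benzonase, followed by ultracentrifugation. Proteins were quantified by TMT10 LC-MS/MS; the value is the NP40-soluble abundance relative to the NP40-processed vehicle, from 3 independent experiments.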

Compound `Nc1nc2c(ncn2[C@@H]2O[C@H](COP(=O)(O)OP(=O)(O)OP(=O)(O)O)[C@@H](O)[C@H]2O)c(=O)[nH]1` [guanosine triphosphate] has an NP40-soluble protein abundance (concentration: 0.1mM) of 1.22 ± 0.065, an NP40-soluble protein abundance (concentration: 0.5mM) of 1.28 ± 0.074 and an NP40-soluble protein abundance (concentration: 1mM) of 1.45 ± 0.033. It also gave an NP40-soluble protein abundance (concentration: 2mM) of 1.64 ± 0.093, an NP40-soluble protein abundance (concentration: 4mM) of 1.96 ± 0.15 and an NP40-soluble protein abundance (concentration: 6mM) of 2.01 ± 0.21. For the same compound, the NP40-soluble protein abundance (concentration: 8mM) was 2.36 ± 0.13 and the NP40-soluble protein abundance (concentration: 10mM) was 2.62 ± 0.26.
